In PubChem BioAssay AID687016 (The Scripps Research Institute Molecular Screening Center, 2013):
Screen size: about 370,000 compounds; about 2,800 (0.76%) were called active. For the sample, actives were picked, then their nearest neighbours and some compounds at random. Values without a mark were called inactive. Cut-off read from the data, not from the text of the source: active = inhibition above about 21%; inactive = the rest.

What follows are molecules tested against E3 ubiquitin-protein ligase UHRF1 (Homo sapiens) (UniProt Q96T88) (assay: UHRF1 methylated DNA binding inhibitors, primary screen, counter-screen for MBD2 inhibitor project, biochemical, TR-FRET, human UHRF1, single concentration (AID 687016;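 note: UHRF1 SRA domain binding a hemimethylated CpG hairpin DNA probe; 0% = median of test compound wells and 100% = reference inhibitor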)). Conditions: UHRF1 binding to methylated oligo, at 4.4 µM, stronger effect = higher value.
Chain of E3 ubiquitin-protein ligase UHRF1 (Homo sapiens) (Q96T88 whole entry, looked up, the tested form may be a part): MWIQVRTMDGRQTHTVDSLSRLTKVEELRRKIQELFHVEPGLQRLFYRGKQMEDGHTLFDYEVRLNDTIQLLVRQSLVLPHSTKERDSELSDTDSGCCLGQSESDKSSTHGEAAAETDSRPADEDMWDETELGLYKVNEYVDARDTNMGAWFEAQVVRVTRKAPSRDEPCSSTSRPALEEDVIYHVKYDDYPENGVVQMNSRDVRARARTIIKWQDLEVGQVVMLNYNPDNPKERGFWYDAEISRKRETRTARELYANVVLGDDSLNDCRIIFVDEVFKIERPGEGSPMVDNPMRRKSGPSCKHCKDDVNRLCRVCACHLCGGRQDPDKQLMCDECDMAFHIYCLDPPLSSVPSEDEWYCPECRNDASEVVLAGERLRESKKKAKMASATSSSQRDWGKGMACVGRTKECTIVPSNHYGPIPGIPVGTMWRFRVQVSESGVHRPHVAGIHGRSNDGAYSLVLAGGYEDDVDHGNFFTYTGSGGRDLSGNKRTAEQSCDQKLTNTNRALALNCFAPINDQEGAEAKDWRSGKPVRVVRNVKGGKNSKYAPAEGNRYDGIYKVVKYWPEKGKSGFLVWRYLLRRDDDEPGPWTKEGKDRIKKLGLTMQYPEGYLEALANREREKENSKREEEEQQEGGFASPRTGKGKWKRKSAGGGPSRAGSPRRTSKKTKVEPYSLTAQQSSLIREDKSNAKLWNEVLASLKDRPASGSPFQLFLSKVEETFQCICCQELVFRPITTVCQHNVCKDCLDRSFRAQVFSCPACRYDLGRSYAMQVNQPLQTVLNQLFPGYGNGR

| Compound | inhibition |
| --- | --- |
| CC(C)CC1C(=O)N(Cc2cn(CC3CCCCC3)nn2)CCS(=O)(=O)N1Cc1ccc(-c2ccc(Cl)cc2)cc1 (centres undefined) | -1.68% |
| O=C(CNC(=O)c1ccccc1F)OCC(=O)c1c[nH]c2ccccc12 | -1.49% |
| COc1ccc2c(C(C)c3ccc(N)cc3)cn(C)c2c1 (centres undefined) | 3.85% |
| O=C(Cn1cnc2c(nnn2Cc2ccc(F)cc2)c1=O)NCc1ccc2c(c1)OCO2 | 21.8% (active) |
| CC(C)(C)c1ccc(C(=O)Nc2cc(Cl)c(Br)cc2C(=O)O)cc1 | 3.66% |
| Fc1cccc(Cc2c(-c3ccc(Cl)cc3)nc3ccc(Cl)cn23)c1 | 26.5% (active) |
| O=S(=O)(Cc1ccccc1)c1nc2ccccc2n1Cc1ccccn1 | 0.93% |
| CCOc1ccc(NC(=O)COc2ccc(S(=O)(=O)N3CCCC3)cc2)cc1 | 1.66% |
| CCc1ccccc1NC(=O)CSc1nnc(-c2cccs2)o1 | 1.37% |
| COc1cccc(N(C)C(=O)[C@@H](C)[C@@H](O)c2ccc3ccccc3c2)c1 | -1.4% |
| CCCC[C@H](C(=O)N(CC)c1ccccc1)[C@@H](O)c1ccc2ccccc2c1 | -2.02% |
| C[C@@H]1Cn2cnc(C(=O)Nc3ccc(CNC(=O)OC(C)(C)C)cc3)c2C(=O)N1 | 2.17% |
| O=C(NCCc1c[nH]c2ccccc12)OCc1cn(-c2c(F)cccc2F)nn1 | -1.24% |
| O=C(N/N=C/c1ccco1)c1ccc(C(=O)N/N=C/c2ccco2)o1 | 38.3% (active) |
| CCOC(=O)C1(Cc2ccccc2)CCN(Cc2cn(C(C)=O)c3ccccc23)CC1 | -2.91% |
| COc1cc(C(=S)N2CCOCC2)cc(OC)c1OC(=O)c1ccc([N+](=O)[O-])cc1[N+](=O)[O-] | 3.69% |
| Cc1cccc(N2CCN(Cc3c(C)n(C)n(-c4ccccc4)c3=O)CC2)c1C | -0.95% |
| COC(=O)C1CN(Cc2ccc(F)cc2)CCS(=O)(=O)N1Cc1ccc(Cl)cc1 (centres undefined) | 2.67% |
| Cc1ccc(S(=O)(=O)N(CC(=O)N/N=C/c2ccc(F)cc2)c2cccc3cccnc23)cc1 | 24.1% (active) |
| COc1ccc(C(=O)COC(=O)c2ccc([N+](=O)[O-])s2)cc1OC | 21.7% (active) |
| COc1ccc(S[C@]2(C(=O)N(C)C)CC(=O)N(c3ccc(OC)cc3)[C@@H]2c2ccc(OC)cc2)cc1 | 2.01% |
| CCC(c1ccc(NC(=O)OC(C)(C)C)cc1)c1cc(OC)cc(OC)c1 (centres undefined) | -0.84% |
| O=C(CSc1nc2ccccc2nc1N1CCCCC1)N1CCN(S(=O)(=O)c2cccc([N+](=O)[O-])c2)CC1 | -2.11% |
| COC(=O)c1ccc2nc(-c3ccc(C)cc3)c(Cc3ccc(OC)cc3C)n2c1 | 21.6% (active) |
| O=C(c1cccc(C(F)(F)F)c1)N1CC[C@H]2[C@H](CCCN2Cc2cc(F)cc(F)c2)C1 | -0.64% |
| Cc1nn(-c2ccccc2)c(-n2cccc2)c1C(=O)O | 1.78% |
| Cc1ccccc1NC(=O)Cn1nnc(-c2ccccc2F)n1 | -2.25% |

| Compound | inhibition |
| --- | --- |
| C[C@@H]1CN([C@H](C)CO)S(=O)(=O)c2ccc(C#CC3CCCCC3)cc2O[C@H]1CN(C)C(=O)Cc1ccncc1 | 23.8% (active) |
| O=C1C=C(c2cccc(Cl)c2O)C[C@@H](c2ccc(F)cc2)C1 | 21% (active) |
| CCCCCCCCOC1OC(CO)C(O)C(O)C1NC(C)=O (centres undefined) | 0.97% |
| Cc1cc2c(c(=O)n1C)C(C(C)C)C(C#N)=C(N)O2 (centres undefined) | 0.11% |
| CCOc1cc2[nH]c(=S)n(CCN3CCCCC3C)c(=O)c2cc1OCC (centres undefined) | 66% (active) |
| CC(C)(COC(=O)Nc1ccccc1)COC(=O)Nc1ccccc1 | -1.28% |
| C=CCc1cccc2cc(C(=O)Nc3ccc(NC(C)=O)cc3)c(=O)oc12 | 28.9% (active) |
| COc1cccc(C(=O)NC(=O)Nc2nc(C)cc(C(F)(F)F)n2)c1 | 0.01% |
| C#CCNC(=O)C[C@H]1C[C@@]2(C(=O)OC)C(=C[C@H](C(C)C)O[C@@H]2C2CC2)N(Cc2ccco2)C1=O | 1.95% |
| O=C(O)c1ccc(NN=CC2=C(N3CCOCC3)/C(=C/c3ccccc3)CC2)cc1 | 22.5% (active) |
| Cc1cc(=O)[nH]c(SCC(=O)Nc2ccc(Cl)cc2C)n1 | -2.56% |
| Cc1cc(C)cc(OCC(=O)Nc2cc(NC(=O)COc3cc(C)cc(C)c3)cc(C(=O)O)c2)c1 | -0.86% |
| Cc1c(C(C)c2ccccc2O)[nH]c2ccccc12 (centres undefined) | -2.42% |
| CSc1ccc(C=Nn2c(-c3ccc(F)cc3)n[nH]c2=S)cc1 | -0.35% |
| C=CCN(Cc1ccc2c(c1)OCO2)C(C#CC1CC1)C(C)(C)C (centres undefined) | 1.41% |
| COc1ccc(CSc2nnc(SCC(=O)Nc3ccccc3C(F)(F)F)s2)cc1 | 2.07% |
| COC(=O)C1CN(CCc2ccccc2)CCS(=O)(=O)N1Cc1cccc(Cl)c1 (centres undefined) | 1.44% |
| CC(=O)Oc1ccc2c(=O)oc(-c3ccc([N+](=O)[O-])cc3)nc2c1 | 20.8% (active) |
| CCCCC(=O)N[C@@H]1CC[C@@]23CCCN2C(=O)CCC[C@H]3[C@H]1C | -2.76% |
| COc1cccc(/C=C2\CC3(OC(C)=O)CCCN2C3)c1 (centres undefined) | -1.67% |
| CC(C)(C)OC(=O)NCc1cc(F)ccc1/C=C/S(=O)(=O)NCCc1ccccc1 | 0.11% |
| O=C(COC(=O)c1ccccc1C(=O)N1CCN(c2ccccc2)CC1)NCc1ccccc1 | -3.11% |
| Cc1cc(C(=O)OCC(=O)N2C(C)CCCC2C)c2ccccc2n1 (centres undefined) | 1.46% |
| COC(=O)[C@]12C[C@H](CC(=O)NCc3cccs3)C(=O)N(CCc3ccc(OC)c(OC)c3)C1=C[C@H](C(C)C)O[C@@H]2C1CC1 | -0.69% |
| CC(C)C(=O)Nc1cccc(NC(=O)c2ccc([N+](=O)[O-])cc2Cl)c1 | 23.4% (active) |
| Cc1ccc(C(=O)OCC(=O)NC2CCCCCCC2)cc1C | 0.37% |
| CCOc1ccc(N(CC(=O)Nc2c(C)n(C)n(-c3ccccc3)c2=O)S(=O)(=O)c2ccc(Cl)s2)cc1 | -0.95% |

| Compound | inhibition |
| --- | --- |
| COC(=O)[C@]12C[C@H](CC(=O)NCc3ccccc3)C(=O)N(CCc3ccc(OC)c(OC)c3)C1=C[C@H](C(C)(C)C)O[C@@H]2C | -1.24% |
| CN1[C@H](Cc2ccccc2)COc2cccc(N3CCSCC3)c2S1(=O)=O | 6.46% |
| Cc1ccc(S(=O)(=O)N(CC(=O)NN=C2CCN(C)CC2)c2ccc(F)cc2)cc1 | -0.56% |
| COc1ccc(Cn2cc(COC(=O)N(C)Cc3ccccc3)nn2)cc1 | 1.11% |
| OCCN1CCOCCOCCN(CCO)CCN(CCO)CC1 | -0.79% |
| COC(=O)c1ccc2nc(-c3cccc(Br)c3)c(Cc3ccccc3C(F)(F)F)n2c1 | 3.57% |
| COc1ccc(N2C(=O)C(CC(=O)Nc3ccc(F)cc3)N(CCc3cccs3)C2=O)cc1 (centres undefined) | 1.34% |
| CC(c1c[nH]c2ccccc12)c1c(-c2ccccc2)n(C)c2ccccc12 (centres undefined) | 1.29% |
| COC(=O)c1nc(NC(=O)c2ccc(C(C)(C)C)cc2)n[nH]1 | 87.5% (active) |
| C[C@H]1CN([C@@H](C)CO)S(=O)(=O)c2ccc(-c3cccc(F)c3)cc2O[C@@H]1CN(C)C | 0.38% |
| C=C(C)C1CC23C(=O)C4(C(=O)c5ccccc5)C[C@@]5(C)CCC(CC2C1(C)C)(C4=O)C35OC (some centres undefined) | 0.2% |
| Cc1ccc(Cn2cc(CN3[C@@H](C)COc4cc(Br)ccc4S3(=O)=O)nn2)cc1 | -1.6% |
| Cc1noc(C)c1NC(=O)Nc1ccc2c(c1)C(=O)N([C@H](C)CO)C[C@H](C)[C@@H](CN(C)C(=O)Nc1ccccc1)O2 | 22.9% (active) |
| CCCCN1C(=O)C(CC(=O)NCc2cccs2)CC(C(=O)N2CCCCCC2)=C1C (centres undefined) | -0.83% |
| COc1ccc2c(c1)c(=Cc1ccc(N(C)C)cc1)c1cc(-c3ccccc3)[n+](C)n12 | 57.8% (active) |
| C#CCN([C@H](C(=O)OC)C(C)CC)S(=O)(=O)c1ccccc1Br (some centres undefined) | -1.76% |
| O=C(NCc1ccco1)c1ccc([N+](=O)[O-])cc1Cl | 2.58% |
| CC(Cc1cccs1)N(Cc1ccc(Cl)cc1)C(=O)c1ccncc1 (centres undefined) | 26.1% (active) |
| c1ccc(CNCc2ccc(CNCc3ccccc3)cc2)cc1 | -2.85% |
| Cc1ccc(C2=CCN(C)C(=O)N2c2ccc(Cl)cc2)cc1 | -4.14% |
| COCC(=O)N(C)C[C@H]1Oc2cc(Br)ccc2S(=O)(=O)N([C@H](C)CO)C[C@H]1C | 0.32% |
| COc1ccc2c(c1)CN1CN(CCc3ccccc3)S(=O)(=O)CC21 (centres undefined) | -5.7% |
| COc1ccc(-n2c(SCC(=O)Nc3ccc4cn[nH]c4c3)nnc2-c2cccnc2)cc1 | 0.56% |
| CC(=O)Nc1nc2ncccn2c1-c1ccc(C(F)(F)F)cc1 | -2.41% |
| COc1ccccc1Cc1c(-c2ccc(F)cc2)nc2ccc(C)cn12 | 11.5% |
